PubChem BioAssay (Tox21)
Results filed as inconclusive are left out. Where a call stands in place of a potency, no number is given. A number with no mark means an inactive call. Active and inactive are the calls of the source. Calls come from the whole dose curve; as a rule, active = well fitted curve in the direction sought with a large enough effect in the repeat runs; inconclusive = weak or mixed curves; inactive = no such curve, though single readings can be large; an effect the other way counts as inactive or inconclusive.

What was measured:
[1] = biological target: Cytochrome P450 2C9 (Homo sapiens) (UniProt P11712); test: Cytochrome P450 Family 2 Subfamily C Member 9 (CYP2C9) small molecule antagonists: luciferase reporter qHTS assay (AID 1671198); note: nearly all actives have a fitted effect of over 50% in size; note: potency is the fitted concentration of half-maximal effect
Sequence of Cytochrome P450 2C9 (Homo sapiens) (P11712 whole entry, looked up): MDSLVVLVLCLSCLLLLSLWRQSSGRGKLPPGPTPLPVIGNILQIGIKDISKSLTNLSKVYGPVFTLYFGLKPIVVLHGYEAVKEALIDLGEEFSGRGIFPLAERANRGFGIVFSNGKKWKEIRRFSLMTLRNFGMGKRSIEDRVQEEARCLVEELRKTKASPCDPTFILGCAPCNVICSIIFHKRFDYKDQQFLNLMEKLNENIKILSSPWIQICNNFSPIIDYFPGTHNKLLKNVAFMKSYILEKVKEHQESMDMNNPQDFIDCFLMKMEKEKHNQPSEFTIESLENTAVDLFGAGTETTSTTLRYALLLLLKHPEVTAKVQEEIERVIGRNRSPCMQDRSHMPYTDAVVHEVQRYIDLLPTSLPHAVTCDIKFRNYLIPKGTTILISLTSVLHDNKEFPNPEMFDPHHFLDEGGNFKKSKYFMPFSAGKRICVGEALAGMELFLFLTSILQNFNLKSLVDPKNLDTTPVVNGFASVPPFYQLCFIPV
Method in brief: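 P450-Glo proluciferin substrate with CYP2C9 enzyme; 10 min RT preincubation, then NADPH regeneration 1 h at 37C; luciferin detection reagent 20 min RT, luminescence in relative luminescence units.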

[2] = biological target: Cytochrome P450 1A2 (Homo sapiens) (UniProt P05177); test: Cytochrome P450 Family 1 Subfamily A Member 2 (CYP1A2) small molecule antagonists: luciferase reporter qHTS assay (AID 1671199); note: nearly all actives have a fitted effect of over 50% in size; note: potency is the fitted concentration of half-maximal effect
Sequence of Cytochrome P450 1A2 (Homo sapiens) (P05177 whole entry, looked up): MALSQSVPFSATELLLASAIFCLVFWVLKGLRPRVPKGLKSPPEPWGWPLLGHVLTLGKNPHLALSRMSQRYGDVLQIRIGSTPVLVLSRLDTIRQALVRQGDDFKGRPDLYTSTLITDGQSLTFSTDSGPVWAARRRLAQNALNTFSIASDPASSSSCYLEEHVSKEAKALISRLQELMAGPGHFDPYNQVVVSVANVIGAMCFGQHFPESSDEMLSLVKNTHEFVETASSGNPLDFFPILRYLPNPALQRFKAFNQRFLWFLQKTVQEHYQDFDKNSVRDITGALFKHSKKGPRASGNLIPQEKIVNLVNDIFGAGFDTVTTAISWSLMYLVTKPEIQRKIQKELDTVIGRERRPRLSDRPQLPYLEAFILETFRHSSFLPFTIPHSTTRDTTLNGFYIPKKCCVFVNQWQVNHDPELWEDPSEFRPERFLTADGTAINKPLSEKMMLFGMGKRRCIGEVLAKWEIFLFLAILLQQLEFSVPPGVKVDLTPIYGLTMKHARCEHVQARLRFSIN
Method in brief: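 CYP1A2 turnover of a luminogenic substrate was quantified after 1 h with NADPH regeneration at room temperature. Furafylline served as positive control.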

[3] = biological target: Voltage-gated inwardly rectifying potassium channel KCNH2 (Homo sapiens) (UniProt Q12809); test: Human Ether-a-go-go-Related Gene (hERG) channel small molecule antagonists: fluorescence cell-based qHTS assay (AID 1671200); note: nearly all actives have a fitted effect of over 50% in size; note: potency is the fitted concentration of half-maximal effect
Sequence of Voltage-gated inwardly rectifying potassium channel KCNH2 (Homo sapiens) (Q12809 whole entry, looked up): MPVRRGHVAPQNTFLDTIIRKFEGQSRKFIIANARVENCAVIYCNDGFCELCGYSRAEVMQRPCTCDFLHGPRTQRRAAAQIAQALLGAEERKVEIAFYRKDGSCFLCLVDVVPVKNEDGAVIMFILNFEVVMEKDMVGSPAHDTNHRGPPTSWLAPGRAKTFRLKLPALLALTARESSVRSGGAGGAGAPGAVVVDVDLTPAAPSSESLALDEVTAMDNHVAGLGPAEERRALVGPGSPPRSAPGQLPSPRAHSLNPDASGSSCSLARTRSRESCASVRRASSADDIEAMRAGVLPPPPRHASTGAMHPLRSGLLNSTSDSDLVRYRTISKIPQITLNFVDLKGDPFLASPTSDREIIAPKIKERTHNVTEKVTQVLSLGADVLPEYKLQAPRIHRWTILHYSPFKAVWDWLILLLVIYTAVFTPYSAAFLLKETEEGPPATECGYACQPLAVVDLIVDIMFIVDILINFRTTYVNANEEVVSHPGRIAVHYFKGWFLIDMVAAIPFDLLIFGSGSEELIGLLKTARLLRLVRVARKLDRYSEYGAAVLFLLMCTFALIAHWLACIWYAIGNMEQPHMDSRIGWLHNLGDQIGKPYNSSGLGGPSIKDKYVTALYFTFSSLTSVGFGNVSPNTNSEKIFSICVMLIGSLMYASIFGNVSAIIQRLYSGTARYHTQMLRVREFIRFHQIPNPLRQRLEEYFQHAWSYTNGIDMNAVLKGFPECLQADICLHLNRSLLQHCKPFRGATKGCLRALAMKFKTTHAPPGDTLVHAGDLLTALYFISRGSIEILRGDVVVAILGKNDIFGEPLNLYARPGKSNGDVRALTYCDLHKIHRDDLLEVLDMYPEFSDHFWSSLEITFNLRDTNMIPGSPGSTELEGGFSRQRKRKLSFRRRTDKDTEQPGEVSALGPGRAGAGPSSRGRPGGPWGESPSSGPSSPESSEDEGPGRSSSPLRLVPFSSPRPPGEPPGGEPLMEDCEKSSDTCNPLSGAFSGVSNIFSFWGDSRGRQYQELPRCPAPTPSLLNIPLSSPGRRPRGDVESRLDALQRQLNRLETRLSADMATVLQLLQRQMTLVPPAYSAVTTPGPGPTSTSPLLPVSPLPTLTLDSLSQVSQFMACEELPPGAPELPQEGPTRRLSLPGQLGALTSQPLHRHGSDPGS
Method in brief: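 Cell line hERG-U2OS; dye FluxOR II, 1 h RT dark; Tl+ stimulus; ex 480/em 540 nm, read each second for 2 min.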

[4] = biological target: Cytochrome P450 3A4 (Homo sapiens) (UniProt P08684); test: Cytochrome P450 Family 3 Subfamily A Member 4 (CYP3A4) small molecule antagonists: luciferase reporter qHTS assay (AID 1671201); note: nearly all actives have a fitted effect of over 50% in size; note: potency is the fitted concentration of half-maximal effect
Sequence of Cytochrome P450 3A4 (Homo sapiens) (P08684 whole entry, looked up): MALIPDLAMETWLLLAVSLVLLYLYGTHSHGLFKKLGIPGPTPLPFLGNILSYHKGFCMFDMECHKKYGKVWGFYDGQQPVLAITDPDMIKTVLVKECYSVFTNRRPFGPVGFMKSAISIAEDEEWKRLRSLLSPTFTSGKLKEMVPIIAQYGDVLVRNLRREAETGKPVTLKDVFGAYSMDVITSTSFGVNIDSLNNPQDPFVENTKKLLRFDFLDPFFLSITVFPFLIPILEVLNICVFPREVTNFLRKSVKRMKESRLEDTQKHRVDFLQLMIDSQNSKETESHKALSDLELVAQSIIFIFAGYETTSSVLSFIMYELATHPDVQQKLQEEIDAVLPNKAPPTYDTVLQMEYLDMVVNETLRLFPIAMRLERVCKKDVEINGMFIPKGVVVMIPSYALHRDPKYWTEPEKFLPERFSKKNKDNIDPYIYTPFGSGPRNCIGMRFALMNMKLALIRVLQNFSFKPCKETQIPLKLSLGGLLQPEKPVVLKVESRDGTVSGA
Method in brief: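 Room-temperature assay throughout: 10 min compound–enzyme/substrate preincubation, 1 h reaction after NADPH regeneration solution, 20 min detection. Luciferin formed from proluciferin substrate is quantified by luminescence.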

[5] = biological target: Cytochrome P450 2C19 (Homo sapiens) (UniProt P33261); test: Cytochrome P450 Family 2 Subfamily C Member 19 (CYP2C19) small molecule antagonists: luciferase reporter qHTS assay (AID 1671197); note: series mostly up to about 120 µM; nearly all actives have a fitted effect of over 65% in size
Sequence of Cytochrome P450 2C19 (Homo sapiens) (P33261 whole entry, looked up): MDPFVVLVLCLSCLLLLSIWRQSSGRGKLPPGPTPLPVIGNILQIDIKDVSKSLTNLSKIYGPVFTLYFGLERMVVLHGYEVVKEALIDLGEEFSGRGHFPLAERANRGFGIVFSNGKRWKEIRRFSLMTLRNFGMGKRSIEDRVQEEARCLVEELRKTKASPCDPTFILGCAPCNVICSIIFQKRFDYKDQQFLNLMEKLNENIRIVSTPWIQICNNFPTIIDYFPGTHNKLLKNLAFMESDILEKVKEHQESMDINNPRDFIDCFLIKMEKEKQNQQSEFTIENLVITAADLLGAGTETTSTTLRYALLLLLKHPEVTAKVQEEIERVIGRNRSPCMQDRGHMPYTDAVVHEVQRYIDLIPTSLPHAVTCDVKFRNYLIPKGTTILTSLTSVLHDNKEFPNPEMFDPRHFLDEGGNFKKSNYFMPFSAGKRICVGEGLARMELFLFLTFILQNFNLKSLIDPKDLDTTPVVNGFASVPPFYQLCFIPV
Method in brief: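 Inhibition of CYP2C19 was scored from loss of luminescence in a P450-Glo proluciferin substrate assay, NADPH-started and run 1 h at 37C, with ketoconazole as positive control.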

| Structure (SMILES) | Potency [1] | Potency [2] | Potency [3] | Potency [4] | Potency [5] |
| --- | --- | --- | --- | --- | --- |
| CNCCCCOc1ccccc1Cc1ccccc1 | inactive |  |  |  |  |
| C=C(C)C(=O)OCC | inactive | inactive | inactive | inactive |  |
| CNC(=O)CN(CCN(CCN(CC(=O)[O-])CC(=O)NC)CC(=O)[O-])CC(=O)[O-].O.[Gd+3] | inactive | inactive | inactive | inactive |  |
| CCN(CC)CCOC(=O)C(c1ccccc1)C1CCCCC1 (centres undefined) | inactive | 3.63 µM (active) | 6.01 µM (active) |  |  |
| OCc1cc(C(O)CNCCCCCCOCCCCc2ccccc2)ccc1O (centres undefined) |  | inactive | 2.68 µM (active) |  | inactive |
| CNCCCN1c2ccccc2CCc2ccccc21 | inactive | inactive |  |  |  |
| CCOC(=O)C1=C[C@]2(CC)CCCN3CCc4c(n1c1ccccc41)[C@@H]32 |  | inactive | 0.151 µM (active) |  | inactive |
| c1ccc(-c2ccccn2)nc1 |  | 71 µM (active) | inactive | inactive | inactive |
| O=C(O)c1ccc(S(=O)(=O)O)cc1C(=O)O | inactive | inactive | inactive | inactive |  |
| CCCCCCCCCCO[C@@H]1O[C@H](CO)[C@@H](O)[C@H](O)[C@H]1O | inactive | inactive |  | inactive |  |
| CC(C)(C)OCC1CO1 (centres undefined) | inactive | inactive | inactive | inactive |  |
| C=C(C)C(=O)OCCO | inactive | inactive |  | inactive |  |
| C[C@H]1C[C@H]2[C@@H]3CCC4=CC(=O)C=C[C@]4(C)[C@@]3(Cl)[C@@H](O)C[C@]2(C)[C@@]1(O)C(=O)CO | 17.4 µM (active) | inactive |  | inactive |  |
| O=C1C(O)=C(O)C(=O)C(O)=C1O | inactive |  | inactive | inactive |  |
| C[N+](C)(C)CCOC(=O)CCC(=O)OCC[N+](C)(C)C | inactive | inactive | inactive | inactive |  |
| C=C1[C@H]2CC[C@@H]3[C@H]2C(C)(C)CCC[C@]13C | inactive |  | inactive | inactive |  |
| CCNc1cc(O)ccc1C | 9.92 µM (active) | 12.5 µM (active) | inactive | 9.92 µM (active) |  |
| CC(C)CC(=O)C1C(=O)c2ccccc2C1=O | 17.8 µM (active) | 35.6 µM (active) | inactive | inactive |  |
